# Screening data from PubChem BioAssay.
# Beta cell apopt: inhibitors of cytokine-induced beta cell apoptosis, primary screen, luminescence; protection from apoptosis, % (concentration not given with the values); AID 435005, 2010; INS-1E cytokine-induced death, ATP luminescence, 48 h; percent of positive-control rescue, neutral wells zero; 300,000 compounds, 0.8% hits;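 active = Every replicate reaches about 75%, or at least half do and their mean reaches it too, limit read from the data; inconclusive = At least half of replicates reach the limit but their mean does not; inactive = Under half of replicates reach the limit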;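 note: higher means more ATP so stronger rescue from cytokine killing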
# CSC inhib: cancer stem cell viability inhibitors, primary screen, luminescence | cancer stem cell-like cells viability | inhibition, % at 7.5 µM | 300,000 compounds, 1.1% hits | AID 2717, 2010; in the data active = inhibition above about 75%; inconclusive = no clear call, values can overlap the other calls; tested in HMLE shEcad cells
# aSyn UTR inh: MLPCN primary screen, SNCA 5' untranslated region. alpha-synuclein 5'UTR reporter, inhibitor activity. inhibition, % (tested at 7.5 µM). 300,000 compounds, 0.82% hits; in the data active = inhibition above about 60%; inconclusive = no clear call, values can overlap the other calls;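 note: H4 neuroglioblastoma cells stably carrying SNCA 5'UTR luciferase fusion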
# Mdm2 MdmX PPI: inhibitors of human Mdm2-MdmX association, primary screen, cell-based, luminescence, split luciferase, SaOS-2, uHTS. inhibition, % at 8 µM. 330,000 compounds, 3% hits. SaOS-2 split-luciferase Mdm2/MdmX complementation. Protein Mdm4 (Homo sapiens) + E3 ubiquitin-protein ligase Mdm2 (Homo sapiens), …. AID 485346, 2010;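 active = inhibition of at least 50% at 8 µM in the primary screen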
# Target sequence (O15151 whole entry, looked up): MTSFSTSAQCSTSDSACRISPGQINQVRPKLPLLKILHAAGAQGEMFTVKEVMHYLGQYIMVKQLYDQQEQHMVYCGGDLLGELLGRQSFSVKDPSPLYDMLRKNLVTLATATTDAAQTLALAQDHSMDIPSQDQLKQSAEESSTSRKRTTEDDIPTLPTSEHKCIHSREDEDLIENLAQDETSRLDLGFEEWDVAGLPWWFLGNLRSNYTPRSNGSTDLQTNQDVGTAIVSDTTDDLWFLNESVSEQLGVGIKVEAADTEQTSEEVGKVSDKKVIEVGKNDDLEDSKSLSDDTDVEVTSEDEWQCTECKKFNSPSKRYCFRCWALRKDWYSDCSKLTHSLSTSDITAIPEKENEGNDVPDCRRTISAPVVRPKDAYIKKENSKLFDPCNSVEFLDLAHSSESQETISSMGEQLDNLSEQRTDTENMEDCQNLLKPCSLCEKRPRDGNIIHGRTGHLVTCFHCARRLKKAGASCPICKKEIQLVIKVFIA
# Target sequence (Q00987 whole entry, looked up): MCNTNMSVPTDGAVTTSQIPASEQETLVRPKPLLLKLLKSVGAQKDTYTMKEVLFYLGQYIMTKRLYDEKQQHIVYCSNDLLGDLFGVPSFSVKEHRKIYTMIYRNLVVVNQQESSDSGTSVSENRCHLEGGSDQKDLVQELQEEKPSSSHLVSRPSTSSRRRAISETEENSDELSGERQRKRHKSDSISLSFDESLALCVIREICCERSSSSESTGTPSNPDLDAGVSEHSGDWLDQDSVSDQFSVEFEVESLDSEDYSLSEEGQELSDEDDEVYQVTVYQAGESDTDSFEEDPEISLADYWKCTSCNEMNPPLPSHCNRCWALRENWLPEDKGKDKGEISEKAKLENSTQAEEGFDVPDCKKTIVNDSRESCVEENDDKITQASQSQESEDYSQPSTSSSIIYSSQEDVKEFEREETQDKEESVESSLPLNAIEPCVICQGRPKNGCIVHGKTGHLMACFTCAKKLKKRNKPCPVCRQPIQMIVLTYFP
# Bfl-1 A1 inh: caspase 3/7 activation in MEF A1-2A-BIM cells, primary screen, A1 inhibitor project, cell-based, luminescence, HTS; Caspase-Glo 3/7 luminescence, 3 h; percent of clofoctol response, vehicle zero; caspase activation, % (no concentration beside the values); 330,000 compounds, 0.066% hits; AID 2462, 2010;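 active = over half of replicate activation scores above 10%, or exactly half above 10 with the replicate mean above 10; inconclusive = replicate mean below 10 yet half the replicates above 10; inactive = over half of replicates below 10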
# Mdm2-MdmX conf: Mdm2-MdmX complex disruptors, retested hits, confirmation, luminescence, single concentration. shares compounds with Mdm2 MdmX PPI. Mdm2-MdmX binding, luminescent assay. inhibition, % at 8 µM. 10,000 compounds, 55% hits. AID 489028, 2010; in the data active = inhibition above about 40%
# Full FLuc ctr: full-length luciferase signal inhibition, confirmation, counter-screen for Mdm2/MdmX interaction inhibitor project, cell-based, single concentration, SaOS-2; AID 504607, 2011; SaOS-2 full-length luciferase counterscreen, luminescence; shares compounds with Mdm2 MdmX PPI; inhibition, % at 8 µM; 6,200 compounds, 77% hits;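 active = mean inhibition at 8 µM reaching about 37%, which flags the compound as non-specific, limit read from the data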;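 note: p53-null SaOS-2 cells with luciferase driven by a doxycycline-inducible promoter; compound on cells about two nights before reading with doxycycline added after day one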
# Hits are given with their value; i = inactive; ? = inconclusive; nt = no result shown. Hits are enriched below; roughly 4.1% of the tested compounds scored in any of these assays.
SMILES,Beta cell apopt,CSC inhib,aSyn UTR inh,Mdm2 MdmX PPI,Bfl-1 A1 inh,Mdm2-MdmX conf,Full FLuc ctr
CN(C)S(=O)(=O)c1cccc(COc2ncnc3c(Cl)cc(Cl)cc23)c1,i,i,i,i,i,nt,nt
O=C(CSc1nc(O)c(C2CCCCC2)c(=O)[nH]1)Nc1ccccc1Cl,i,i,i,i,i,nt,nt
COc1cc(C(=O)NNC(=S)NC(=O)c2ccccc2C)cc(OC)c1OC,i,i,i,i,i,nt,nt
COc1cc(OC)c2c(-c3ccccc3)cc(=O)oc2c1C(CCN1CCCC(C)C1)c1ccc2c(c1)OCO2 (stereo not given),i,i,i,74,i,i,77
COc1ccc(C(=O)c2ccc(Cl)c([N+](=O)[O-])c2)cc1,i,i,i,70.3,?,69.8,111.2
Cc1ccc(-c2nn(CC(=O)NCc3cc(-c4nn(C)c(=O)c5ccccc45)ccc3C)c(=O)c3ccccc23)cc1,i,i,114,97,i,i,nt
O=C(Nc1cccc(Cl)c1)c1cc(N=Nc2ccc([N+](=O)[O-])cc2Cl)ccc1O,i,128,i,92,i,97,51
CC(=O)NC(Nc1c(C)n(C)n(-c2ccccc2)c1=O)C(Cl)(Cl)Cl (stereo not given),i,i,i,i,i,nt,nt
O=C(CN(Cc1ccco1)C(=O)c1ccc(F)cc1)Nc1ccccc1Br,i,i,nt,i,i,nt,nt
COc1ccc(CC(=O)OC(C)C(=O)NCc2ccc3c(c2)OCO3)cc1OC (stereo not given),i,i,i,i,i,nt,nt
Nc1cc(=O)[nH]c(SCC(=O)NCCC2=CCCCC2)n1,i,i,nt,i,i,nt,nt
CCOC(=O)c1nn(-c2ccc(Br)cc2)cc1C(=O)c1cccc2ccccc12,i,i,i,62,i,i,nt
O=C(O)c1cn(-c2ccccc2)nc1C(=O)O,i,i,i,i,i,nt,nt
COc1ccc(S(=O)(=O)N2CCN(CC(=O)NCCc3cccs3)CC2)cc1,i,i,nt,i,i,nt,nt
Cc1cc(C)cc(NC(=O)COC(=O)COc2ccc(N(C)S(=O)(=O)c3cccs3)cc2)c1,i,i,nt,i,i,nt,nt
Cc1ccc(C(=O)Sc2cccccc2=O)cc1,i,i,i,100,i,82,i
CCOC(=O)C1CCCN(C(=O)c2cc(S(=O)(=O)N(C)C)ccc2N2CCCC2)C1 (stereo not given),i,i,i,i,i,nt,nt
O=C(COc1ccccc1)NCC(c1ccco1)N1CCCCC1 (stereo not given),i,i,i,i,i,nt,nt
CC(C)(C)c1ccc(C(=O)NNc2cc(N3CCCCC3)nc(N3CCCCC3)n2)cc1,i,i,i,i,i,nt,nt
COc1ccc(S(=O)(=O)N2CCOCC2)cc1NC(=O)CSc1nnc(N)s1,i,i,i,i,i,nt,nt
COc1cc(C(=O)Nc2ccc(Cl)c([N+](=O)[O-])c2)cc(OC)c1OC,i,i,i,56.8,i,i,nt
COc1ccc(N2CCN(C(=O)c3cc(-c4cccs4)nc4ccccc34)CC2)cc1,i,i,i,i,i,nt,nt
O=c1cc(-c2ccccc2Cl)oc2c(NS(=O)(=O)c3cc(Cl)cc(Cl)c3O)ccc(O)c12,i,102,i,98,i,83,43
Cc1cc(/C=N/n2cnnc2)c(C)n1-c1ccc(OCc2ccc(F)cc2)cc1,nt,nt,i,65,i,i,78
Cc1ccc2c(C)nc(Nc3nc(CSc4nnnn4-c4ccccc4)cc(=O)[nH]3)nc2c1,i,i,i,89,i,61,63
CCN(CC)c1ccc(S(=O)(=O)N2CCOCC2)cc1NC(=O)c1cc(=O)c2ccccc2o1,i,i,i,51,i,i,nt
